Assay results: PubChem BioAssay (NCATS)
Inconclusive results are not listed. Where a call stands in place of a potency, no number is given. A number with no mark means an inactive call. Active and inactive are the calls of the source. Calls follow the shape of the dose curve; as a rule, active = well fitted inhibition curve with a large enough effect; inconclusive = small, poorly fitted or top-dose-only effect; inactive = flat fitted curve, though single readings scatter.
Potency is read from the fitted curve at half-maximal effect.

Assay: P-glycoprotein substrates identified in KB-8-5-11 adenocarcinoma cell line, qHTS therapeutic library screen (AID 1346987); also: nearly all actives have a fitted effect of over 65% in size
Conditions: KB-8-5-11 (P-gp overexpressing) viability, CellTiter-Glo, 72 h; series mostly up to 44.5 µM
In short: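 In this qHTS, P-gp-rich KB-8-5-11 cells received library compounds across a concentration range. Viability was quantified by luminescence after 72 h at 37 degree C.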
For `COc1cc(OC)c(/C=C/S(=O)(=O)Cc2ccc(OC)c(NCC(=O)O)c2)c(OC)c1`, the Potency was 0.461 µM (active). In the case of `NCc1ccc(Nc2ncc(F)c(Nc3ccccc3)n2)cc1`, the Potency is reported as 5.8 µM (active). In the case of `C[C@@H](Oc1cc(-n2cnc3ccc(OC4CCN(C)CC4)cc32)sc1C(N)=O)c1ccccc1C(F)(F)F`, the Potency is reported as 0.206 µM (active). For `Cc1oc2ccccc2c1CNC(=O)NCc1cccs1`, the Potency was “inactive”. With `C=C[C@@](C)(O)CC/C=C(\C)C(=O)O[C@@H]1[C@@H]2O[C@]2(C)[C@H]2[C@H](O[C@@H]3O[C@H](CO)[C@@H](O)[C@H](O)[C@H]3O)OC=C[C@@]12O` the Potency was “inactive”. With `CC(=O)O[C@@H]1c2c(C)coc2C(=O)[C@@]23O[C@@H]2CC[C@H](C)[C@@]13C` the Potency was “inactive”. With `C[C@@H]1O[C@@H](O[C@H]2[C@H](O[C@H]3[C@H](O[C@H]4CC[C@@]5(C)C(CC[C@]6(C)C5CC=C5[C@@H]7CC(C)(C)C[C@@H](O)[C@]7(C)CC[C@]56C)[C@@]4(C)CO)O[C@H](C(=O)O)[C@@H](O)[C@@H]3O)OC[C@H](O)[C@@H]2O)[C@H](O)[C@H](O)[C@H]1O` (stereo partly drawn) the activity change, negative = cytotoxicity was 3.08% [at 9.29 µM]. For `CC1(C)CC[C@]2(CO[C@@H]3O[C@H](CO)[C@@H](O)[C@H](O)[C@H]3O)[C@@H](O)C[C@]3(C)C(=CCC4[C@@]5(C)CC[C@H](O[C@@H]6O[C@H](CO[C@@H]7O[C@H](CO[C@@H]8OC[C@@H](O)[C@H](O)[C@H]8O)[C@@H](O)[C@H](O)[C@H]7O)[C@@H](O)[C@H](O)[C@H]6O)C(C)(C)C5CC[C@]43C)[C@@H]2C1` (stereo partly drawn), the activity change, negative = cytotoxicity was 1.76% [at 9.29 µM]. With `C=C[C@H]1[C@H](O[C@@H]2O[C@H](CO)[C@@H](O)[C@H](O)[C@H]2O)OC=C(C(=O)OC)[C@H]1C/C=C(/C=O)[C@@H]1C(C(=O)OC)=CO[C@@H](O[C@@H]2O[C@H](CO)[C@@H](O)[C@H](O)[C@H]2O)[C@@H]1C=C` the Potency was “inactive”. With `O=C1CCC(c2ccccc2)(C2CCN(Cc3ccc(I)cc3)CC2)C(=O)N1` (stereo not drawn) the Potency was “inactive”. For `O=C(O)CC1CCC(c2ccc(-c3ccc4nc(C(=O)NCc5ccc(OC(F)(F)F)cc5)cn4c3)cc2)CC1` (stereo not drawn), the Potency was “inactive”. In the case of `C=C1C(OC2OCC(O)C(O)C2O)CC2C(C)(C)C(O)CCC2(C)C1CC/C(C)=C\CO` (stereo not drawn), the Potency is reported as “inactive”. With `NC(=O)c1cccc(-c2cc(OC(=O)NC3CCCCC3)ccc2O)c1` the Potency was “inactive”. With `CO/N=C(/C(=O)N[C@@H]1C(=O)N2C(C(=O)O)=C(Cn3ccc(=N)n3CCO)CS[C@H]12)c1csc(N)n1` the Potency was “inactive”. With `COC(=O)c1ccccc1O[C@@H]1O[C@H](CO)[C@@H](O)[C@H](O)[C@H]1O[C@@H]1O[C@@H](C)[C@H](O)[C@@H](O)[C@H]1O` the Potency was “inactive”. With `CC/C=C\CCO[C@@H]1O[C@H](CO)[C@@H](O)[C@H](O)[C@H]1O` the Potency was “inactive”. In the case of `O=C(CO)[C@@H](O)[C@H](O[C@@H]1O[C@H](CO)[C@H](O)[C@H](O)[C@H]1O)[C@H](O)CO`, the Potency is reported as “inactive”. With `C=C(C)C1CC[C@]2(C(=O)O)CC[C@]3(C(=O)O)[C@H](CCC4[C@@]5(C)CC[C@H](O)C(C)(C)C5CC[C@]43C)C12` (stereo partly drawn) the Potency was “inactive”. For `C[C@]12C[C@@H](O)[C@@H]3C[C@@]1(O[C@@H]1O[C@H](CO)[C@@H](O)[C@H](O)[C@H]1O)[C@]3(COC(=O)c1ccccc1)C(=O)O2`, the Potency was “inactive”. In the case of `CC1(C)CCC(C)(C)c2cc(C3(c4ccc(C(=O)O)cc4)OCCO3)ccc21`, the Potency is reported as “inactive”. In the case of `CC(O)/C=C/C1(O)C2(C)COC1(C)CC(O)C2` (stereo not drawn), the Potency is reported as “inactive”. With `C[C@@H]1O[C@@H](O[C@H]2[C@H](OC(=O)[C@]34CCC(C)(C)C[C@H]3C3=CCC5[C@@]6(C)C[C@H](O)[C@H](O[C@@H]7O[C@H](CO)[C@@H](O[C@H]8OC[C@](O)(CO)[C@H]8O)[C@H](O)[C@H]7O)[C@@](C)(CO)C6[C@H](O)C[C@@]5(C)[C@]3(C)C[C@H]4O)OC[C@H](O)[C@@H]2O)[C@H](O)[C@H](O)[C@H]1O[C@@H]1OC[C@@H](O)[C@H](O[C@@H]2OC[C@](O)(CO)[C@H]2O)[C@H]1O` (stereo partly drawn) the activity change, negative = cytotoxicity was 9.78% [at 9.29 µM]. For `CC1OC(OC2C(C)OC(OC3C(O)C(CO)OC(O[C@H]4CC[C@@]5(C)C(CC[C@]6(C)C5CC=C5C7[C@@H](C)[C@H](C)CC[C@]7(C(=O)O)CC[C@]56C(=O)O)C4(C)C)C3O)C(O)C2O)C(O)C(O)C1O` (stereo partly drawn), the outcome was “inactive [at 9.29 µM]”. For `C=C1CCC2C(C)(C(=O)O)CCCC2(C)C1CC/C(=C\CO)CO` (stereo not drawn), the Potency was “inactive”. For `C[C@@H]1C[C@@H](O)[C@@]23CO[C@@H](O)[C@@H]2CCC[C@@H]3[C@@]12C[C@@H](c1ccoc1)OC2=O`, the Potency was “inactive”. For `COc1cccc(-c2cc(NCc3ccc4c(c3)OCO4)nc(N)n2)c1`, the Potency was 0.164 µM (active). For `C[C@H](O)[C@H](O)/C=C/c1cccc(O)c1CO`, the Potency was “inactive”. In the case of `CCN(CC)Cc1ccc(C(=O)N(CCc2ccccc2OC)[C@@H]2CCNC2)cc1`, the Potency is reported as “inactive”. In the case of `CCC1=CC2CN(C1)Cc1c([nH]c3ccccc13)[C@@](C(=O)OC)(c1cc3c(cc1OC)N(C)[C@H]1[C@@](O)(C(=O)OC)[C@H](OC(C)=O)[C@]4(CC)C=CCN5CC[C@]31[C@@H]54)C2` (stereo partly drawn), the Potency is reported as 7.09 µM (active). In the case of `COc1ccc2cc(C(C)C(=O)Oc3ccc(C(N)=S)cc3)ccc2c1` (stereo not drawn), the Potency is reported as “inactive”. For `COc1cc(/C=C/CO)cc(OC)c1O[C@@H]1O[C@H](CO[C@@H]2O[C@H](CO)[C@@H](O)[C@H](O)[C@H]2O)[C@@H](O)[C@H](O)[C@H]1O`, the Potency was “inactive”. In the case of `COc1cc2c(cc1OC)[C@@H]1[C@H](O)[C@@H](OC)C=C3CCN(C2)[C@H]31`, the Potency is reported as 5.7 µM (active). In the case of `CC1(C)CC2C(C1)C(C)(O)C13CC1(COC3=O)C2O` (stereo not drawn), the Potency is reported as “inactive”. For `Nc1nc2c(c(N3CCNCC3)n1)CCC1=C2[C@@H]2CCCC[C@@H]2O1`, the Potency was “inactive”. For `CC(Cc1cc2c(c(C(N)=O)c1)N(CCCO)CC2)NCCOc1ccccc1OCC(F)(F)F` (stereo not drawn), the Potency was “inactive”. With `C[C@H]1CC(=O)Nc2cccc(-c3cnn(C(C)(C)C)c3)c2N1` the Potency was “inactive”. For `C=C1C(=O)O[C@@H]2/C=C(\C)C(=O)/C=C/[C@](C)(O)C[C@@H](OC(=O)C(C)C)[C@@H]12`, the Potency was 4.53 µM (active). With `COC1C(CO)OC(n2cnc3c(=O)[nH]cnc32)C1O` (stereo not drawn) the Potency was “inactive”.
